According to PubChem BioAssay AID1159580 (chemical genetic matrix, 2015):
Among all 5,500 compounds or so, about 2,000 (36%) were called active. About 18% were inconclusive and are not listed. Cut-off read from the data, not from the text of the source: active = normalized growth mostly below about 0.91 (no sharp cut-off); inconclusive = no clear call, values can overlap the other calls; inactive = mostly above about 0.92. The list shows a part of the results.

Test: chemical genetic growth profiling, strain panel (AID 1159580);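 note: tested at 20 µM; growth read once vehicle control cultures reached saturation at 30 °C; 1 = growth at the plate median or of vehicle wells; lower values mean less growth of the strain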
Details: S. cerevisiae deletion strains, growth OD

Measured: normalized growth

CC1(C)C=CC(=O)[C@@]2(C)C1CC(=O)[C@]1(C)C2CC[C@@]2(C)[C@H](c3ccoc3)OC(=O)C3OC321 (stereo partly drawn)
inactive: locus YAL021C, strain ccr4, active compounds read low 0.977 | locus YAL026C, strain drs2, active compounds read low 1 | locus YAL030W, strain snc1, active compounds read low 0.995 | locus YBL061C, strain skt5, active compounds read low 0.998 | locus YBR009C, strain hhf1, active compounds read low 0.984 | locus YBR021W, strain FUR4, active compounds read low 1 | locus YBR023C, strain chs3, active compounds read low 0.983 | locus YBR171W, strain sec66, active compounds read low 1.01 | locus YBR229C, strain ROT2, active compounds read low 0.944 | locus YBR231C, strain swc5, active compounds read low 1 | locus YBR279W, strain paf1, active compounds read low 0.988 | locus YCL011C, strain gbp2, active compounds read low 0.996 | locus YCL016C, strain dcc1, active compounds read low 0.99 | locus YCL029C, strain bik1, active compounds read low 0.96 | locus YCL061C, strain MRC1, active compounds read low 1.01 | locus YCL069W, strain vba3, active compounds read low 0.995 | locus YCR088W, strain abp1, active compounds read low 1 | locus YDL005C, strain med2, active compounds read low 0.996 | locus YDL035C, strain GPR1, active compounds read low 0.945 | locus YDL040C, strain nat1, active compounds read low 0.996 | locus YDL074C, strain BRE1, active compounds read low 0.926 | locus YDL101C, strain DUN1, active compounds read low 0.967 | locus YDL185W, strain tfp1, active compounds read low 0.966 | locus YDL192W, strain arf1, active compounds read low 0.94 | locus YDR001C, strain nth1, active compounds read low 0.992 | locus YDR069C, strain doa4, active compounds read low 0.976 | locus YDR101C, strain arx1, active compounds read low 0.93 | locus YDR159W, strain sac3, active compounds read low 0.954 | locus YDR162C, strain NBP2, active compounds read low 0.953 | locus YDR195W, strain ref2 1.03 | locus YDR297W, strain sur2, active compounds read low 0.983 | locus YDR318W, strain mcm21, active compounds read low 0.969 | locus YDR334W, strain swr1, active compounds read low 1 | locus YDR335W, strain msn5, active compounds read low 1 | locus YDR388W, active compounds read low 0.982 | locus YDR392W, strain spt3, active compounds read low 0.982 | locus YDR502C, strain sam2, active compounds read low 0.983 | locus YEL003W, strain gim4, active compounds read low 0.994 | locus YEL037C, strain rad23, active compounds read low 1 | locus YEL061C, strain CIN8 (second series), active compounds read low 0.997 | locus YEL061C, strain CIN8, active compounds read low 0.971 | locus YER015W, strain faa2, active compounds read low 0.982 | locus YER016W, strain bim1, active compounds read low 0.985 | locus YER110C, active compounds read low 0.959 | locus YER111C, strain swi4, active compounds read low 1 | locus YER155C, strain BEM2 (second series), active compounds read low 1.01 | locus YER155C, strain BEM2, active compounds read low 0.998 | locus YER167W, strain BCK2, active compounds read low 0.959 | locus YFR010W, strain ubp6, active compounds read low 1.01 | locus YGL078C, strain dbp3, active compounds read low 1.02 | locus YGL086W, strain mad1, active compounds read low 0.979 | locus YGL167C, strain pmr1, active compounds read low 0.991 | locus YGL173C, strain kem1, active compounds read low 0.994 | locus YGL227W, strain vid30, active compounds read low 0.994 | locus YGL240W, strain doc1, active compounds read low 0.99 | locus YGL248W, strain PDE1, active compounds read low 0.974 | locus YGL253W, strain hxk2, active compounds read low 0.994 | locus YGR078C, strain PAC10, active compounds read low 0.981 | locus YGR135W, strain pre9, active compounds read low 1.03 | locus YGR252W, strain gcn5, active compounds read low 0.966 | locus YHR013C, strain ard1, active compounds read low 0.968 | locus YHR027C, strain rpn1, active compounds read low 0.979 | locus YHR030C, strain SLT2, active compounds read low 0.98 | locus YHR079C, strain IRE1 (second series), active compounds read low 0.975 | locus YHR094C, strain hxt1, active compounds read low 0.967 | locus YHR129C, strain ARP1, active compounds read low 0.98 | locus YHR142W, strain chs7, active compounds read low 0.999 | locus YHR200W, strain rpn10, active compounds read low 0.986 | locus YIL066C, strain RNR3, active compounds read low 0.904 | locus YIL073C, strain SPO22, active compounds read low 1.01 | locus YIL125W, strain kgd1, active compounds read low 0.968 | locus YIR030C, strain dcg1, active compounds read low 0.969 | locus YJL092W, strain hpr5, active compounds read low 0.999 | locus YJL095W, strain BCK1 (second series), active compounds read low 0.985 | locus YJL095W, strain BCK1, active compounds read low 0.981 | locus YJL115W, strain asf1, active compounds read low 0.994 | locus YJL129C, strain trk1, active compounds read low 0.976 | locus YJL134W, strain LCB3, active compounds read low 0.975 | locus YJL154C, strain vps35, active compounds read low 0.996 | locus YJL164C, strain tpk1, active compounds read low 0.991 | locus YJL166W, strain qcr8, active compounds read low 0.992 | locus YJL168C, strain set2, active compounds read low 0.98 | locus YJL187C, strain SWE1 (second series), active compounds read low 0.977 | locus YJL187C, strain SWE1, active compounds read low 0.997 | locus YJR043C, strain POL32, active compounds read low 0.981 | locus YKL009W, strain mrt4, active compounds read low 1.02 | locus YKL068W, active compounds read low 0.993 | locus YKL085W, strain MDH1 (second series), active compounds read low 1 | locus YKL085W, strain MDH1, active compounds read low 1 | locus YKL160W, strain elf1, active compounds read low 0.987 | locus YKL190W, strain CNB1, active compounds read low 0.975 | locus YKR001C, strain vps1, active compounds read low 0.996 | locus YKR026C, strain gcn3, active compounds read low 0.989 | locus YKR091W, strain srl3, active compounds read low 0.994 | locus YLL001W, strain dnm1, active compounds read low 1.01 | locus YLL026W, active compounds read low 0.984 | locus YLL041C, strain sdh2, active compounds read low 1 | locus YLR027C, strain aat2, active compounds read low 0.984 | locus YLR039C, strain RIC1, active compounds read low 0.863 | locus YLR058C, strain SHM2, active compounds read low 0.949 | locus YLR102C, strain apc9, active compounds read low 0.972 | locus YLR221C, strain rsa3, active compounds read low 1 | locus YLR258W, strain gsy2, active compounds read low 0.988 | locus YLR262C, strain YPT6 (second series), active compounds read low 0.905 | locus YLR262C, strain YPT6, active compounds read low 0.857 | locus YLR268W, strain sec22, active compounds read low 0.911 | locus YLR320W, strain mms22, active compounds read low 0.988 | locus YLR342W, strain FKS1 (second series), active compounds read low 0.915 | locus YLR342W, strain FKS1, active compounds read low 1.01 | locus YLR357W, strain rsc2, active compounds read low 1.01 | locus YLR370C, strain arc18, active compounds read low 0.992 | locus YLR384C, strain iki3, active compounds read low 1 | locus YLR418C, strain cdc73, active compounds read low 0.952 | locus YML016C, strain PPZ1, active compounds read low 0.951 | locus YML032C, strain rad52, active compounds read low 0.936 | locus YML120C, strain ndi1, active compounds read low 0.99 | locus YML124C, strain tub3, active compounds read low 0.973 | locus YMR058W, strain fet3, active compounds read low 1.01 | locus YMR078C, strain ctf18, active compounds read low 0.974 | locus YMR125W, strain sto1, active compounds read low 0.995 | locus YMR129W, active compounds read low 0.99 | locus YMR205C, strain PFK2, active compounds read low 1.01 | locus YMR223W, strain ubp8, active compounds read low 0.984 | locus YMR231W, strain pep5, active compounds read low 1.01 | locus YMR263W, strain SAP30, active compounds read low 0.975 | locus YMR307W, strain GAS1, active compounds read low 0.865 | locus YNL067W, strain RPL9B, active compounds read low 1.02 | locus YNL071W, strain lat1, active compounds read low 0.999 | locus YNL153C, strain GIM3, active compounds read low 0.981 | locus YNL209W, strain ssb2, active compounds read low 0.984 | locus YNL233W, strain BNI4, active compounds read low 0.984 | locus YNL248C, strain rpa49, active compounds read low 0.983 | locus YNL250W, strain rad50, active compounds read low 1 | locus YNL271C, strain bni1, active compounds read low 0.963 | locus YNL298W, strain CLA4, active compounds read low 0.97 | locus YNL307C, strain MCK1, active compounds read low 0.961 | locus YNL322C, strain KRE1 (second series), active compounds read low 0.989 | locus YNR049C, strain mso1, active compounds read low 1 | locus YNR052C, strain pop2, active compounds read low 0.977 | locus YOL006C, strain TOP1, active compounds read low 0.813 | locus YOL012C, strain htz1 1.08 | locus YOL147C, strain pex11, active compounds read low 0.971 | locus YOR001W, strain rrp6, active compounds read low 1 | locus YOR061W, strain CKA2, active compounds read low 0.924 | locus YOR069W, strain VPS5, active compounds read low 0.981 | locus YOR070C, strain gyp1, active compounds read low 1 | locus YOR080W, strain dia2, active compounds read low 1 | locus YOR083W, strain WHI5, active compounds read low 0.999 | locus YOR106W, strain vam3, active compounds read low 1 | locus YOR136W, strain idh2, active compounds read low 0.981 | locus YOR144C, strain elg1, active compounds read low 0.973 | locus YOR184W, strain ser1, active compounds read low 0.922 | locus YOR265W, strain rbl2, active compounds read low 1 | locus YOR270C, strain vph1, active compounds read low 0.833 | locus YOR290C, strain snf2, active compounds read low 0.974 | locus YOR316C, strain cot1, active compounds read low 0.965 | locus YPL051W, strain arl3, active compounds read low 0.987 | locus YPL055C, strain LGE1, active compounds read low 0.884 | locus YPL078C, strain atp4, active compounds read low 1 | locus YPL106C, strain sse1, active compounds read low 1 | locus YPL240C, strain hsp82, active compounds read low 0.999 | locus YPR119W, strain clb2, active compounds read low 0.985 | locus YPR141C, strain kar3, active compounds read low 0.972 | locus YPR163C, strain tif3, active compounds read low 0.956 | locus YPR167C, strain met16, active compounds read low 0.986 | strain wtn01, active compounds read low 0.936
active: locus YDR137W, strain rgp1, active compounds read low 0.843 | locus YLR371W, strain rom2, active compounds read low 0.901
